Reference: the supplement of paper PMC6555819

system: VDR:RXRa (NR concentration 270 nM, RXRa partner concentration 90 nM); assay: PBM binding z-score (relative to random genomic background probes); higher = stronger binding; sequences stand for … in GC…GCGATTGACAGCGTAGAATGAAGG
Description: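 Protein-binding microarray (Agilent 4x180K custom design, double-stranded 60-nt probes: 5' GC cap, 34-nt variable region, 24-nt constant primer region; full probe sequence given). Purified or IVT nuclear receptor:RXRα heterodimers (3:1 NR:RXRα, mostly 270:90 nM) or homodimers were incubated for 1 h in PBS with 2% milk and no ligand, then detected with Alexa488 antibodies. Fluorescence from o1-orientation probes (~5 replicates averaged) was converted to z-scores against 500 random hg19 background probes. Variable regions are seed direct-repeat (DR0–DR5) sites, all their single-nucleotide variants and half-site ablations.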

Sequence	PBM binding z-score
CTACCAAGGTGTACAAGGTCGTTGATTACTATTC	2.39
TCTATTAGTTGAAGGGCAACTGACGAGTCCGTTT	0.937
TCTTGTAGATCAAAGGTTAAGCAAGCCGAAGCCT	1.65
GTACCAAGGTGAATAGGTCGCTGATGAGTAGGCG	0.351
TGAATGAGGTTAAAGATGAGGGAACGTGGCGTCG	1.48
CCTACTGGGCCATCAGGTCATTTATATCAACGTT	1.65
TCTTGTAGATCAAGCAGGTTAAGTAAGCCTGAGT	0.507
CAAACTAGGTCAAGGTTAAAGTCGGTTTGTGCCA	3.2
GCGACTGGGGCATCAACAGGTTACCATAACTTAA	0.0297
GTACCAAGGTGAGTAGGTCGTTGATGAGTAGGCG	0.177
CGTCCAAGGTGATAGGAGGTCAGTGAAGACAGAT	3.08
TCGAGTAGGTTACCAATCGGGCATTCAGCTTTCT	-0.344
CGAACTAGGTCATCCAGGACAGTGATTACATTGA	4.57
TAGCCTAGGTCAGATCGGGCCAGCATACGCTATA	0.584
CGAACTAGGTCAGAACAGGATAGTGAAGGATGAT	0.322
CGCCAAAGTTCAACTAAGGTAACGTAAAGCACGC	4.9
TAGCCTAGGTCATGGGGCCAGTATAGTACGCATC	2.69
AGAATGAGGTTACCAAAGATAAGGGAAACGCTTG	1.07
TCTAGTTGGCCACGGAGGTCACACACGACGGGTA	3.97
GTACCAAGGTGAATAGCTCGTTGATGAGTAGGCG	-0.223

Sequence	PBM binding z-score
TGAATGAGGTTGAAGATCAGGGAACGTGGCGTCG	-0.171
CAAACTAGGTCAAGGTGAAAGTCGGTTTGTGCCA	2.1
AGTCAAAGTTCGCTAGGTAACGTAAGATTCAGCT	0.489
ACTTACTGGTCAACGAGGTTATAGCACGCGTATA	5.15
TCGAGTAGGTTATTCGGGGCATTCAGCCAACATA	4.03
TTACCAAGGTGAAGGTCGTTAATCCCTCTGTAGA	1.16
ATATGTAGGTTAACGGTCATTCAGGTTGGTTCGC	2.32
TCTAATTGGTCAAAGGTCACACACTCGAAATGCG	5.62
CCTATTAGTAGACCATAAGGGCAACCGAAGCTCG	0.553
CCTTACGGGTCACTGACAGGTTAAAGCATTTGGA	3.75
CGTCCAAAGTCAATGCTAGGTCAGTGAAAGCATT	0.457
GCTATTAGTTGAATGGGCAACCGAATGATTCTCG	-0.287
CCAGACAAGTGAGAAGGTAACTCAGCCTCGATTA	0.143
TATACAGGGTCAAAGGCCAGACTACGAATGTCGA	4.68
CCTTACGGGTCACTCCTGGTTATAGCATCGGAGT	2.79
TCTGCTAGGCCAACGATGGTCAGCTAATCTGCTA	-0.596
CAGCCTAGGTCAGGGCCAGGATAGGAGGAACGTT	0.0936
GCAGACAGGTGAAACGGAGGTAACTCAGGGTGGC	-0.2
CCTCGGAGGACAGAAGCTCAGAGCTGTCCGCTTT	-0.941
CCTGCTAGGTAATGGTCAGCTAATCTACAGTATG	-0.407
